SW480 rereplic: A quantitative high throughput screen for small molecules that induce DNA re-replication in SW480 colon adenocarcinoma cells; AID 624297, 2012; hit rate 1.8% among 340,000; Potency, µM (titrated, usually from 46.1 µM), for the others: at the highest dose re-replication activation, hits mostly activators; SW480 DNA re-replication, Hoechst DNA content imaging, 48 h; also: potency is read from the fitted curve at half-maximal effect; % of control where 0% means no effect; nearly all actives have a fitted effect of over 55% in size
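Treated cells incubate 48 hr (37 C, 5% CO2), are stained 40 min with Hoechst, and nuclear fluorescence is enumerated; a rise in nuclei with high DNA signal marks re-replication.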
VP16 counter: VP16 counterscreen qHTS for inhibitors of ROR gamma transcriptional activity | hit rate 3.5% among 310,000 | Potency, µM (series often up to 53.6 µM), without a hit: top-dose activity, negative = inhibition, most hits filed as inhibitors | Drosophila S2 Gal4-VP16 UAS-luciferase, luminescence, 20 h | AID 2546, 2010;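 also: Gal4-VP16 expression switched on by copper sulfate through the metallothionein promoter; potency is read from the fitted curve at half-maximal effect; % is scaled to controls: 0 for no effect and ±100 for the full control effect; nearly all actives have a fitted effect of over 50% in size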
MCF10A rereplic: A quantitative high throughput screen for small molecules that induce DNA re-replication in MCF 10a normal breast cells. AID 624296, 2012. Potency, µM (series often up to 46.1 µM), inactives show top-dose activity, positive = re-replication, actives largely listed as activators. hit rate 2.9% among 350,000. MCF 10A DNA re-replication, Hoechst nuclear intensity, 48 h; also: potency is read from the fitted curve at half-maximal effect; % of control where 0% means no effect; nearly all actives have a fitted effect of over 50% in size
RORg inh: qHTS for inhibitors of ROR gamma transcriptional activity. Nuclear receptor ROR-gamma (Mus musculus), P51450. Drosophila S2 Gal4-RORgamma UAS-luciferase reporter, 20 h. Potency, µM (titrated, usually from 53.6 µM), without a hit: top-dose activity change, negative = inhibition, most hits filed as inhibitors. hit rate 5.4% among 310,000; also: potency is read from the fitted curve at half-maximal effect; % is scaled to controls: 0 for no effect and ±100 for the full control effect; nearly all actives have a fitted effect of over 60% in size
Target sequence (P51450 whole entry, looked up, the tested form may be a part): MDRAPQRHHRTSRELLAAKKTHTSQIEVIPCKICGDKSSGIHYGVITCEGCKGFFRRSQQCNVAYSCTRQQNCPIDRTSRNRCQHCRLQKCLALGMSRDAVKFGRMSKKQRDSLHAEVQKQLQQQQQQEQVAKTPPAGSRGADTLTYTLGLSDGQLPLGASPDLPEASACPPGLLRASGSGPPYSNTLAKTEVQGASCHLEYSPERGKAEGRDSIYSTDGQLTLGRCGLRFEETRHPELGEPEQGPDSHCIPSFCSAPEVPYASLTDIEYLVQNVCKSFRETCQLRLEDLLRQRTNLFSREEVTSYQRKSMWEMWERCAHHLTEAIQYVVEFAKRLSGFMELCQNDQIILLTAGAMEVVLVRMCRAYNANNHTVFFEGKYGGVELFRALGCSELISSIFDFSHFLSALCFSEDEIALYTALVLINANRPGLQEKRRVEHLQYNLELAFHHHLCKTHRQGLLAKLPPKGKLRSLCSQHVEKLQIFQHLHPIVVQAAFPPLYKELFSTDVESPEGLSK
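Using a luciferase readout, inhibitors were identified by reduced reporter activity in Drosophila cells coexpressing a copper-inducible Gal4–ROR gamma fusion and UAS-driven Photinus luciferase, incubated 20 hr after 700 uM copper sulfate.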
IL-1B inflam inh: qHTS for Inhibitors of Inflammasome Signaling: IL-1-beta AlphaLISA Primary Screen; THP-1 LPS/ATP IL-1B secretion, AlphaLISA, 16 h; hits give low values; activity change, % at 57.5 µM; hit rate 4.7% among 360,000; AID 743279, 2014; in the data active = activity change below about -50%; inconclusive = mostly about -30% to -49%; also: % is scaled to controls: 0 for no effect and ±100 for the full control effect
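THP-1 cells pretreated 1 hr with compounds (up to 57.5 uM final), then stimulated with LPS (250 ng/mL final) plus ATP (1.25 mM final); secreted IL-1B measured by AlphaLISA after 16 hr, decreased signal indicating inhibition.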
* marks the source's active call; other numbers are inactive results; [ ] = dose if it differs, or a comment. In the library only some 11% were active in any assay of this set; here they are far more common. Unless noted, calls follow the shape of the dose curve; as a rule, active = well fitted curve in the direction sought with a large enough effect; inconclusive = small, poorly fitted or top-dose-only effect, or another doubt; inactive = no such curve, though single readings can be large; an effect the other way counts as inactive or inconclusive.

For CCC(C)=O the results were VP16 counter -2.5% and RORg inh 0.5%.
Screening Oc1ccc(C2=NNC(=NCc3ccc4c(c3)OCO4)SC2)c(O)c1 returned SW480 rereplic 14.6µM*, VP16 counter inconclusive, MCF10A rereplic 11.6µM*, RORg inh 1.58µM* and IL-1B inflam inh -6.5.
For CCOC(=O)CN(C(=O)c1snc(C(N)=O)c1N)C(C(=O)NCCC(C)C)c1ccc(C)cc1 (configuration not stated) the results were IL-1B inflam inh 13.3.
For CCn1c2ccccc2c2cc(/C=N/n3cnnc3)ccc21 the results were SW480 rereplic -16.2%, VP16 counter inconclusive, MCF10A rereplic -3.2%, RORg inh -1.6% and IL-1B inflam inh -58.5*.
`S=c1[nH]nc(CCc2ccccc2)n1Cc1ccccc1` gave SW480 rereplic 0.5%, VP16 counter 5.01µM*, MCF10A rereplic 13.3%, RORg inh 2.24µM* and IL-1B inflam inh 11.8.
`CC(=O)c1sc2c(c1OC(=O)c1ccc(Cl)cc1)c(=O)n(-c1ccccc1)c(=S)n2-c1ccccc1` gave SW480 rereplic 1.3%, MCF10A rereplic inconclusive and IL-1B inflam inh 5.9.
`COc1cc(C(CC(=O)Nc2ccc(Cl)cn2)N2Cc3ccccc3C2=O)cc(OC)c1OC` (configuration not stated) gave SW480 rereplic 7.0%, VP16 counter -8.3%, MCF10A rereplic -2.4%, RORg inh 0.9% and IL-1B inflam inh -19.5.
`C/C(=N\NC(=O)c1cc(-c2cccnc2)nc2ccccc12)c1ccc(O)cc1O` gave SW480 rereplic inconclusive, VP16 counter 0.562µM*, MCF10A rereplic inconclusive, RORg inh 0.631µM* and IL-1B inflam inh 49.3.
`COc1ccc2c(c1)O[C@H](c1ccc3c(c1)OCO3)[C@@H](OC(=O)NCc1ccco1)C2=O` gave VP16 counter -13.8% and RORg inh inconclusive.
For OCC[C@H]1C[C@@H](O)[C@H](O)[C@@]2(CCc3ccccc3O2)O1 the results were SW480 rereplic -7.2%, MCF10A rereplic 7.1% and IL-1B inflam inh -1.8.
O=[N+]([O-])c1cc(-c2nc(-c3ccncc3)no2)cc([N+](=O)[O-])c1 was read as SW480 rereplic inconclusive, VP16 counter -18.2%, MCF10A rereplic 0.6%, RORg inh -44.2% and IL-1B inflam inh 32.2.
`Cc1ccc(C2CC2c2n[nH]c(=S)n2-c2ccc(Cl)cc2)cc1` (configuration not stated) gave SW480 rereplic 3.0%, VP16 counter 10µM*, MCF10A rereplic 90.6%, RORg inh 2.82µM* and IL-1B inflam inh 22.5.
Screening COc1ccc(CN(CCC(c2ccccc2)c2ccc(OC(C)C)cc2)C(=O)CCl)cc1OC (configuration not stated) returned SW480 rereplic 3.66µM*, VP16 counter inconclusive, MCF10A rereplic 4.61µM*, RORg inh 12.6µM* and IL-1B inflam inh -98.5*.
For Cc1nc([N+](=O)[O-])c(Sc2nc3ccccc3[nH]2)n1Cc1ccccc1 the results were SW480 rereplic inconclusive, VP16 counter inconclusive, MCF10A rereplic inconclusive, RORg inh 10µM* and IL-1B inflam inh -105.3*.
For CCCCn1nc(NC(=O)COC)c2cc3cc(OC)ccc3nc21 the results were SW480 rereplic 14.6µM*, VP16 counter 0.0%, MCF10A rereplic 8.6%, RORg inh 2.5% and IL-1B inflam inh -6.2.
Screening CCN1C(=O)[C@@H]2[C@@H]3CN(S(=O)(=O)c4ccc(C)cc4)[C@@H](c4ccccc4Cl)[C@@H]3C(=O)C[C@@H]2C1=O returned IL-1B inflam inh 0.0.
O=[N+]([O-])c1cc([N+](=O)[O-])c2cc3ccccc3nc2c1 was read as SW480 rereplic inconclusive, VP16 counter 2.82µM*, MCF10A rereplic inconclusive, RORg inh 3.16µM* and IL-1B inflam inh -102.0*.
For COc1ccc(-n2c(C)cc(C(=O)CN3C(=O)NC4(CCCc5sccc54)C3=O)c2C)cc1 (configuration not stated) the results were SW480 rereplic 6.1%, VP16 counter inconclusive, MCF10A rereplic inconclusive, RORg inh inconclusive and IL-1B inflam inh -5.4.
Screening CCN1C(=O)[C@H]2[C@H]3[C@H](O)[C@H](O)C/C(=N/O[C@@H](C)CN4CCCc5nc(C)c(C)cc54)[C@@H]3CC[C@@H]2C1=O returned VP16 counter -4.5%[10 µM] and RORg inh -9.3%[10 µM].
`Oc1ccc(C=NNc2nc3ccccc3s2)c(O)c1` gave SW480 rereplic inconclusive, MCF10A rereplic inconclusive and IL-1B inflam inh -0.7.
`CC(=O)Nc1cccc(-c2ccnc3c2CC(C(=O)NCc2cccs2)O3)c1` (configuration not stated) gave IL-1B inflam inh 47.2.
`CCc1nnc(NS(=O)(=O)c2ccc(N/C=C\C(=O)c3ccc(C)cc3)cc2)s1` gave SW480 rereplic -1.1%, VP16 counter -6.9%, MCF10A rereplic inconclusive, RORg inh 34.5% and IL-1B inflam inh 19.1.
`CCOc1ccc2nc(SCC3CC3(Cl)Cl)[nH]c2c1` (configuration not stated) gave SW480 rereplic 21.4%, VP16 counter 7.6%, MCF10A rereplic 10.6%, RORg inh 7.9% and IL-1B inflam inh -61.9*.
`CC1(C)CC(=O)C=C(Nc2ccc(Cl)c(Br)c2)C1` gave SW480 rereplic inconclusive, VP16 counter -11.3%, MCF10A rereplic inconclusive, RORg inh inconclusive and IL-1B inflam inh inconclusive.
For CC(=O)Nc1ccc(/C=N/Nc2nc3ccccc3s2)cc1 the results were SW480 rereplic -7.1%, VP16 counter 2.9%, MCF10A rereplic 3.0%, RORg inh -9.1% and IL-1B inflam inh 51.6.
For COc1ccc(-c2nc3ccc(C(=O)NCC(OC)OC)cc3nc2-c2ccc(OC)c(OC)c2)cc1OC the results were SW480 rereplic 2.4%, VP16 counter -3.4%, MCF10A rereplic 1.5%, RORg inh -1.2% and IL-1B inflam inh -7.2.
COc1ccc(C(=O)Nc2ccc(S(=O)(=O)Nc3nccc(C)n3)cc2)cc1[N+](=O)[O-] was read as SW480 rereplic -27.1%, VP16 counter 1.0%, MCF10A rereplic 2.4%, RORg inh 19.1%[1.91 µM] and IL-1B inflam inh 13.7.
`COc1ccc2cnoc(=O)c2c1OC` gave VP16 counter 2.1% and RORg inh -6.9%.
CCc1ccccc1NC(=S)NCc1ccc2c(c1)OCO2 was read as SW480 rereplic inconclusive, VP16 counter 11.2µM*, MCF10A rereplic 3.8%, RORg inh 6.31µM* and IL-1B inflam inh 4.5.
